# Test results published in PubChem BioAssay AID1159580 (chemical genetic matrix, 2015).
# In all, about 5,500 compounds went through this assay and about 2,000 (36%) were called active. Roughly 18% stayed inconclusive and do not appear here. This is one part of the list. A number with no mark means an inactive call. Cut-off read from the data, not from the text of the source: active = normalized growth mostly below about 0.91 (no sharp cut-off); inconclusive = no clear call, values can overlap the other calls; inactive = mostly above about 0.92.
# Assay: chemical genetic growth profiling, strain panel (AID 1159580);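 note: tested at 20 µM; growth read once vehicle control cultures reached saturation at 30 °C; 1 = growth at the plate median or of vehicle wells; lower values mean less growth of the strain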
# Settings: S. cerevisiae deletion strains, growth OD
# [1] = locus YAL013W, strain DEP1, hits give low values
# [2] = locus YAL040C, strain CLN3, hits give low values
# [3] = locus YDR363W, strain ESC2, hits give low values
# [4] = locus YER002W, strain NOP16, hits give low values
# [5] = locus YGR078C, strain PAC10, hits give low values
# [6] = locus YGR229C, strain SMI1, hits give low values
# [7] = locus YJR075W, strain HOC1, hits give low values
# [8] = locus YMR263W, strain SAP30, hits give low values
# [9] = locus YNL153C, strain GIM3, hits give low values
# [10] = locus YNL175C, strain NOP13, hits give low values
# [11] = locus YNL197C, strain WHI3, hits give low values
# [12] = locus YNL224C, strain SQS1, hits give low values
# [13] = locus YOR083W, strain WHI5 (second series), hits give low values
# [14] = locus YPL055C, strain LGE1, hits give low values
# [15] = locus YDL101C, strain DUN1, hits give low values
# [16] = locus YHR030C, strain SLT2, hits give low values
# [17] = locus YPL241C, strain CIN2, hits give low values
structure (smiles),measurement,setting,value
NCCCCNS(=O)(=O)c1cccc2c(Cl)cccc12,normalized growth,[1],1.01
same,normalized growth,[2],1.02
same,normalized growth,[3],1.01
same,normalized growth,[4],1.01
same,normalized growth,[5],1.01
same,normalized growth,[6],1.04
same,normalized growth,[7],0.989
same,normalized growth,[8],1.01
same,normalized growth,[9],0.993
same,normalized growth,[10],1
same,normalized growth,[11],1
same,normalized growth,[12],0.995
same,normalized growth,[13],1.02
same,normalized growth,[14],1.01
N=c1ccc2nc3c(Cl)c4c(c(Cl)c3oc-2c1S(=O)(=O)O)Nc1ccc(N)c(S(=O)(=O)O)c1O4,normalized growth,"locus YAR019C, strain CDC15, hits give low values",1.01
same,normalized growth,"locus YBL105C, strain PKC1, hits give low values",1.01
same,normalized growth,"locus YBR135W, strain CKS1, hits give low values",1.01
same,normalized growth,"locus YBR136W, strain MEC1, hits give low values",1.01
same,normalized growth,"locus YBR160W, strain CDC28, hits give low values",1.01
same,normalized growth,"locus YDL017W, strain CDC7, hits give low values",1.02
same,normalized growth,"locus YDL028C, strain MPS1, hits give low values",1.01
same,normalized growth,[15],1.01
same,normalized growth,"locus YDL108W, strain KIN28, hits give low values",1.01
same,normalized growth,"locus YDL132W, strain cdc53, hits give low values",1
same,normalized growth,"locus YDL214C, strain PRR2, hits give low values",1.02
same,normalized growth,"locus YDR052C, strain DBF4, hits give low values",1.01
same,normalized growth,"locus YDR054C, strain cdc34, hits give low values",1
same,normalized growth,"locus YDR226W, strain ADK1, hits give low values",0.993
same,normalized growth,"locus YDR477W, strain SNF1, hits give low values",1.01
same,normalized growth,"locus YER123W, strain YCK3, hits give low values",1.01
same,normalized growth,"locus YER133W, strain GLC7, hits give low values",0.992
same,normalized growth,"locus YFL009W, strain cdc4, hits give low values",0.997
same,normalized growth,"locus YFL029C, strain CAK1, hits give low values",1
same,normalized growth,"locus YFR003C, strain YPI1, hits give low values",1.01
same,normalized growth,"locus YFR019W, strain FAB1, hits give low values",0.993
same,normalized growth,"locus YFR028C, strain CDC14, hits give low values",1.01
same,normalized growth,"locus YGR040W, strain KSS1, hits give low values",1.02
same,normalized growth,"locus YGR052W, strain FMP48, hits give low values",1.09
same,normalized growth,"locus YGR092W, strain DBF2, hits give low values",1.03
same,normalized growth,[16],0.962
same,normalized growth,"locus YHR079C, strain IRE1, hits give low values",0.995
same,normalized growth,"locus YHR082C, strain KSP1, hits give low values",1.16
same,normalized growth,"locus YHR205W, strain SCH9, hits give low values",1
same,normalized growth,"locus YIL147C, strain SLN1, hits give low values",1.01
same,normalized growth,"locus YJL095W, strain BCK1, hits give low values",1.06
same,normalized growth,"locus YJL128C, strain PBS2, hits give low values",1
same,normalized growth,"locus YJL157C, strain FAR1, hits give low values",0.994
same,normalized growth,"locus YJR016C, strain ILV3, hits give low values",1.02
same,normalized growth,"locus YJR066W, strain TOR1 (second series), hits give low values",0.981
same,normalized growth,"locus YJR066W, strain TOR1, hits give low values",1.14
same,normalized growth,"locus YKL048C, strain ELM1, hits give low values",1.01
same,normalized growth,"locus YKL067W, strain YNK1, hits give low values",1.01
same,normalized growth,"locus YKL101W, strain HSL1, hits give low values",1.02
same,normalized growth,"locus YKL193C, strain SDS22, hits give low values",1.01
same,normalized growth,"locus YKL203C, strain TOR2, hits give low values",1.06
same,normalized growth,"locus YLR113W, strain HOG1, hits give low values",1.06
same,normalized growth,"locus YLR133W, strain CKI1, hits give low values",1.01
same,normalized growth,"locus YLR403W, strain SFP1, hits give low values",0.975
same,normalized growth,"locus YML070W, strain DAK1, hits give low values",1.02
same,normalized growth,"locus YMR001C, strain CDC5, hits give low values",1.01
same,normalized growth,"locus YMR205C, strain PFK2 (second series), hits give low values",1.02
same,normalized growth,"locus YMR277W, strain FCP1, hits give low values",1.01
same,normalized growth,"locus YNL006W, strain LST8, hits give low values",1
same,normalized growth,"locus YNL020C, strain ARK1, hits give low values",1.02
same,normalized growth,"locus YNL161W, strain CBK1, hits give low values",0.998
same,normalized growth,"locus YNL183C, strain NPR1, hits give low values",1.11
same,normalized growth,"locus YNL207W, strain RIO2, hits give low values",1.02
same,normalized growth,"locus YNL222W, strain SSU72, hits give low values",1.01
same,normalized growth,"locus YNL307C, strain MCK1 (second series), hits give low values",1.01
same,normalized growth,"locus YOL078W, strain AVO1, hits give low values",1.01
same,normalized growth,"locus YOL136C, strain PFK27, hits give low values",1
same,normalized growth,"locus YOR061W, strain CKA2, hits give low values",1.02
same,normalized growth,"locus YOR119C, strain RIO1, hits give low values",1.08
same,normalized growth,"locus YOR231W, strain MKK1, hits give low values",1.04
same,normalized growth,"locus YOR329C, strain SCD5, hits give low values",1.01
same,normalized growth,"locus YPL031C, strain PHO85, hits give low values",1.01
same,normalized growth,"locus YPL153C, strain RAD53, hits give low values",1.01
same,normalized growth,"locus YPL204W, strain HRR25, hits give low values",1
same,normalized growth,"locus YPL209C, strain IPL1, hits give low values",1.01
same,normalized growth,"locus YPL256C, strain CLN2, hits give low values",0.998
same,normalized growth,"locus YPR025C, strain CCL1, hits give low values",1.01
same,normalized growth,"locus YPR106W, strain ISR1, hits give low values",1.02
same,normalized growth,"locus YPR111W, strain DBF20, hits give low values",1
same,normalized growth,"strain NNK1, hits give low values",1.03
same,normalized growth,"strain TSCII, hits give low values",1
O=C(NNC(=O)c1ccccc1[N+](=O)[O-])c1ccc(Cl)cc1,normalized growth,[1],1.02
same,normalized growth,"locus YBR229C, strain ROT2, hits give low values",1.03
same,normalized growth,"locus YCL061C, strain MRC1, hits give low values",1.02
same,normalized growth,[15],0.981
same,normalized growth,"locus YDR150W, strain NUM1, hits give low values",0.904
same,normalized growth,"locus YEL061C, strain CIN8, hits give low values",1.01
same,normalized growth,[5],0.995
same,normalized growth,[16],1.14
same,normalized growth,"locus YHR087W, strain rtc3, hits give low values",0.994
same,normalized growth,"locus YJL187C, strain SWE1, hits give low values",1
same,normalized growth,"locus YJR043C, strain POL32, hits give low values",0.869 (active)
same,normalized growth,[7],0.991
same,normalized growth,"locus YKL190W, strain CNB1, hits give low values",1.01
same,normalized growth,"locus YLR039C, strain RIC1, hits give low values",1.03
same,normalized growth,"locus YLR058C, strain SHM2 (second series), hits give low values",1.01
same,normalized growth,"locus YLR085C, strain ARP6, hits give low values",1.05
same,normalized growth,"locus YLR262C, strain YPT6, hits give low values",1.01
same,normalized growth,"locus YML094W, strain GIM5, hits give low values",1.02
same,normalized growth,"locus YMR219W, strain ESC1, hits give low values",1.02
same,normalized growth,[8],0.91
same,normalized growth,[9],0.993
same,normalized growth,"locus YNL298W, strain CLA4 (second series), hits give low values",1.04
same,normalized growth,"locus YNL322C, strain KRE1, hits give low values",1.01
same,normalized growth,"locus YNR030W, strain Alg12, hits give low values",1.03
same,normalized growth,"locus YOL006C, strain TOP1, hits give low values",1.13
same,normalized growth,[14],0.9
same,normalized growth,[17],1.03
same,normalized growth,"locus YPR135W, strain CTF4, hits give low values",1.16
O=C(c1cc(O)c(O)c([N+](=O)[O-])c1)c1ccccc1F,normalized growth,[2],0.964
same,normalized growth,"locus YCL061C, strain MRC1 (second series), hits give low values",0.953
same,normalized growth,[3],0.98
same,normalized growth,[4],0.978
same,normalized growth,[5],0.977
same,normalized growth,[6],0.886
same,normalized growth,"locus YMR307W, strain GAS1, hits give low values",0.966
same,normalized growth,[10],0.985
same,normalized growth,[11],0.97
same,normalized growth,[12],0.969
same,normalized growth,[13],0.996
same,normalized growth,[17],0.99
